Most compounds without a hit are left out; they make up all but 1.8% or so of the library.
bovine MsrA act: bovine methionine sulfoxide reductase A activation | purified bovine MsrA, absorbance read-out | activation, % at 10.6 µM | 360,000 tested, 0.3% active | AID 602163; in the data active = activation above about 7.5%;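 note: 0% = vehicle and 100% = reference activator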
GC-B act: GC-B (human) receptor activation. P20594. HEK293-GC-B cells, CNP EC30, cGMP TR-FRET; 0% at EC30 CNP, 100% saturating CNP. activation, % at 10 µM. 370,000 tested, 0.11% active. AID 1920062;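 active = activation at 10 µM reaching about 35% in either raw or pattern-adjusted values, limit read from the data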
MsrA inhibitor: bovine MsrA inhibition; purified bovine MsrA, absorbance read-out; inhibition, % at 15.5 µM; 360,000 tested, 0.75% active;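 note: 0% = vehicle wells with enzyme and 100% = reference inhibitor wells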
NPR1 activator: GC-A (human) enzyme activation | activation, % at 10 µM | 370,000 tested, 0.14% active | AID 1671463 | P16066 | HEK293 GC-A cells, cGMP TR-FRET, EC30 ANP; 0% at EC30 ANP, 100% saturating ANP; in the data active = activation above about 40%
m5-HT2A agonist: mouse HTR2A agonism via beta-arrestin recruitment; P35363; activation, % at 7.6 µM; 360,000 tested, 0.66% active; CHO-K1 mHTR2A beta-arrestin complementation, luminescence; percent of 30 µM serotonin response;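 active = activation above a run cutoff, the mean activation of all tested compounds plus 3 SD, cut at about 14% in these data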;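 note: 0% = plate median of compound wells and 100% = 30 µM serotonin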
MsrA conf: confirmation of bovine MsrA inhibitors; shares compounds with MsrA inhibitor; purified bovine MsrA, absorbance read-out; inhibition, % at 15.5 µM; 2,300 tested, 41% active;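 note: coupled to thioredoxin reductase with NADPH and selenocystamine and DMSO as substrate; 0% = vehicle only and 100% = full effect of reference inhibitor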
Starred values were filed as active, the others as inactive. Cut-off read from the data, not from the text of the source, unless noted: active = inhibition above about 4.5%; inactive = the rest.

For COc1cc(/C=N/Nc2nc(N3CCCC3)nc(N3CCCC3)n2)ccc1O the results were bovine MsrA act -13, GC-B act 4, MsrA inhibitor 5.2*, NPR1 activator 6, m5-HT2A agonist -5 and MsrA conf 2.
COc1ccc(/C=N/Nc2nc(N)cc(Cl)n2)cc1OC was read as bovine MsrA act -3, GC-B act 16, MsrA inhibitor 5.8*, NPR1 activator 4, m5-HT2A agonist -6 and MsrA conf 3.
`O=c1[nH]c(=S)c2c(n1-c1ccccc1)CCC2` gave bovine MsrA act -6, GC-B act 5, MsrA inhibitor 5.8*, NPR1 activator 17, m5-HT2A agonist 1 and MsrA conf 3.
O=C(Nc1ccc([N+](=O)[O-])cn1)c1ccc(Br)o1 was read as bovine MsrA act -3, GC-B act -2, MsrA inhibitor 5.6*, NPR1 activator 1, m5-HT2A agonist 0 and MsrA conf 4.
Screening c1ccc2c(c1)nc(N1CCOCC1)c1nnnn12 returned bovine MsrA act -3, GC-B act -1, MsrA inhibitor 7.5*, NPR1 activator -5, m5-HT2A agonist 8 and MsrA conf 14*.
Screening CCCOc1ccccc1/C=N/Nc1ccnc(=O)[nH]1 returned bovine MsrA act -5, GC-B act -8, MsrA inhibitor 4, NPR1 activator -14 and m5-HT2A agonist -1.
`CN(C)c1ccc(/C=N/Nc2ccc(-n3ccnc3)nn2)cc1` gave bovine MsrA act -7, GC-B act -12, MsrA inhibitor 6.0*, NPR1 activator -9, m5-HT2A agonist 2 and MsrA conf 3.
CC(NCc1ccco1)C(=O)N1CCCC1 (stereo not given) was read as GC-B act -9 and NPR1 activator 1.
`O=C(Nc1ccc2c(c1)OCO2)N1CCC(c2nc3ccc(Cl)cc3[nH]2)CC1` gave GC-B act -8 and NPR1 activator -2.
Screening Cc1cc(C)nc(NS(=O)(=O)c2ccc(NC(=O)C(C)C)cc2)n1 returned bovine MsrA act -1, GC-B act -3, MsrA inhibitor 0, NPR1 activator -1 and m5-HT2A agonist 6.
Screening COc1ccc(/C=C2\CC3(OC(=O)C4CCCCC4)CCCN2C3)cc1 (stereo not given) returned GC-B act -4 and NPR1 activator 5.
Screening COc1ccc(-c2cnnc(N/N=C/c3ccc(O)c(OC)c3)n2)cc1 returned bovine MsrA act -14, GC-B act -1, MsrA inhibitor 6.4*, NPR1 activator 9, m5-HT2A agonist 2 and MsrA conf 6.6*.
`COCCNC(=O)c1cc2cc3ccc(OC)cc3nc2o1` gave bovine MsrA act -5, GC-B act -4, MsrA inhibitor 4.8*, NPR1 activator 2, m5-HT2A agonist 9 and MsrA conf 4.
For COC(=O)C1CCCN(C(=O)C2CCN(S(=O)(=O)c3ccc([N+](=O)[O-])cc3)CC2)C1 (stereo not given) the results were GC-B act -5 and NPR1 activator 2.
O=C1c2ccccc2C(=O)c2c1cccc2N1CCCC1 was read as bovine MsrA act 2, GC-B act -9, MsrA inhibitor 36*, NPR1 activator 1, m5-HT2A agonist 5 and MsrA conf 0.
For CCCCNC(=O)C1CCCN1C(=O)NCc1ccccc1OC (stereo not given) the results were GC-B act 5 and NPR1 activator 3.
`COC(=O)c1cc(-c2cccc(OCc3ccccc3)c2)c(=O)n2c1CCC2` gave GC-B act -5 and NPR1 activator 1.
`COc1cc(/C=N/Nc2ccc(C(=O)O)cc2)ccc1O` gave bovine MsrA act -6, GC-B act -3, MsrA inhibitor 7.1*, NPR1 activator -6, m5-HT2A agonist -1 and MsrA conf 5.1*.
For Nc1ccc(C(=O)C(=O)c2ccc(N)cc2)cc1 the results were bovine MsrA act -6, GC-B act 1, MsrA inhibitor 7.5*, NPR1 activator 0, m5-HT2A agonist 0 and MsrA conf 6.8*.
Screening COc1ccc(OC)c(S(=O)(=O)N2CCC(c3cn4ccccc4n3)CC2)c1 returned GC-B act -2 and NPR1 activator -2.
CC(=O)C1=C(O)C(=O)N(c2cc(C(C)(C)C)on2)C1c1ccc(Br)cc1 (stereo not given) was read as bovine MsrA act 1, GC-B act -1, MsrA inhibitor 4.9*, NPR1 activator -5, m5-HT2A agonist 4 and MsrA conf 2.
For CC1(C)Cc2nc(N3CCCC3)c(C#N)cc2CO1 the results were bovine MsrA act -11, GC-B act -8, MsrA inhibitor 8.7*, NPR1 activator -4, m5-HT2A agonist 0 and MsrA conf 5.4*.
For Cc1cc(C)n(CC(=O)N2CCc3ccccc32)c(=O)c1C#N the results were bovine MsrA act -1, GC-B act 5, MsrA inhibitor 3, NPR1 activator -5 and m5-HT2A agonist 1.
O=c1c2ccc([N+](=O)[O-])cc2ncn1CCOc1ccc(Cl)cc1 was read as bovine MsrA act 1, GC-B act -3, MsrA inhibitor 0, NPR1 activator 0 and m5-HT2A agonist 0.
CCn1c(C)nc2cc(C(=O)N/N=C/c3ccc(N4CCOCC4)cc3)ccc21 was read as bovine MsrA act -6, GC-B act -1, MsrA inhibitor 5.5*, NPR1 activator -3, m5-HT2A agonist 0 and MsrA conf 6.0*.
NC(=O)c1c(NC(=O)c2ccncc2)sc2c1CCCCCC2 was read as bovine MsrA act -4, GC-B act 4, MsrA inhibitor 4, NPR1 activator 1 and m5-HT2A agonist 9.
`CCCc1nn2c(N)c(/C=C3\C=Nc4ccccc43)c(=O)nc2s1` gave bovine MsrA act -4, GC-B act -11, MsrA inhibitor -1, NPR1 activator -3 and m5-HT2A agonist 0.
`O=C(c1ccc(Cl)cc1)N1CCN(c2ccccn2)CC1` gave GC-B act -1 and NPR1 activator 0.
COc1ccc(/C=C(\C#N)C(=O)NC(C)c2ccccc2)cc1O (stereo not given) was read as bovine MsrA act -6, GC-B act 0, MsrA inhibitor 4.9*, NPR1 activator -3, m5-HT2A agonist 0 and MsrA conf 3.
Screening CCc1cccc(C)c1Nc1nc2ccccc2n2cnnc12 returned bovine MsrA act -3, GC-B act 2, MsrA inhibitor 5.4*, NPR1 activator -6, m5-HT2A agonist -4 and MsrA conf 4.
